“And” between values parts separate entries of the source, which are not always exact repeats. Equal values may be shown once. Results filed as inconclusive are left out. The source made the active and inactive calls. Calls follow the shape of the dose curve; as a rule, active = well fitted curve in the direction sought with a large enough effect in the repeat runs; inconclusive = weak or mixed curves; inactive = no such curve, though single readings can be large; an effect the other way counts as inactive or inconclusive.
Assays:
[1] = qHTS RealTime-Glo MT Cell Viability Assay in HepG2 cells - 40 hour (AID 1224870); also: nearly all actives have a fitted effect of over 50% in size
Outline: (§1)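 HepG2 cells mixed with RealTime-Glo MT reagents (NanoLuc plus cell-permeant prosubstrate) were seeded at 600 cells/well, incubated 5 h at 37 C/5% CO2, then pinned with compounds in DMSO; nonlytic luminescence tracked viability during 40 h treatment.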

[2] = qHTS RealTime-Glo MT Cell Viability Assay in HEK293 cells - 16 hour (AID 1224872); also: top concentration of the series differs between compounds; nearly all actives have a fitted effect of over 50% in size
Outline: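 HEK293 cells seeded with NanoLuc/prosubstrate reagent, rested 5 h at 37 C, then dosed and kept at 37 C up to 40 h. Nonlytic real-time luminescence from viable cells read at 0, 8, 16, 24, 32 and 40 h.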

[3] = qHTS RealTime-Glo MT Cell Viability Assay in HepG2 cells - 8 hour (AID 1224873); also: nearly all actives have a fitted effect of over 55% in size
Outline: as §1

[4] = qHTS RealTime-Glo MT Cell Viability Assay in HEK293 cells - 40 hour (AID 1224874); details: RealTime-Glo luminescence; max response: hits give low values; also: nearly all actives have a fitted effect of over 50% in size
Outline: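 qHTS format; HEK293 cells with NanoLuc/prosubstrate reagent, 37 C/5% CO2 for 5 h pre-dosing; compounds 23 nL in DMSO; luminescence at each time point reflects viable cells.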

[5] = A CellTox Green Cytotoxicity Assay to monitor cytotoxicity in HepG2 cells - 16 hour (AID 1224876); also: nearly all actives have a fitted effect of over 45% in size
Outline: (§2)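 Continuous culture of HepG2 cells with a membrane-impermeant DNA dye; rising fluorescence marks dead cells. Compound exposure lasted up to 40 h at 37 C, with reads every 8 h from 0 h.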

[6] = qHTS RealTime-Glo MT Cell Viability Assay in HepG2 cells - 32 hour (AID 1224877); also: nearly all actives have a fitted effect of over 55% in size
Outline: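 HepG2 cells (600/well) were dispensed with RealTime-Glo reagents, incubated 5 h at 37 °C, then treated with compounds in DMSO for up to 40 h. Nonlytic NanoLuc luminescence reflecting viable cells was read at each stated time point.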

[7] = A CellTox Green Cytotoxicity Assay to monitor cytotoxicity in HepG2 cells - 24 hour (AID 1224878); also: nearly all actives have a fitted effect of over 45% in size
Outline: as §2

[8] = A CellTox Green Cytotoxicity Assay to monitor cytotoxicity in HepG2 cells - 40 hour (AID 1224879); also: nearly all actives have a fitted effect of over 40% in size
Outline: as §2

[9] = A CellTox Green Cytotoxicity Assay to monitor cytotoxicity in HEK293 cells - 40 hour (AID 1224871); also: nearly all actives have a fitted effect of over 45% in size
Outline: (§3)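 Each value comes from one timepoint of a single continuous run in which HEK293 cells with CellTox Green were exposed to compound for up to 40 h at 37 C, dye fluorescence rising with cell death.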

[10] = A CellTox Green Cytotoxicity Assay to monitor cytotoxicity in HEK293 cells - 24 hour (AID 1224875); also: series mostly up to about 77 µM; nearly all actives have a fitted effect of over 45% in size
Outline: as §3
% is scaled to controls: 0 for no effect and ±100 for the full control effect.

Brc1ccc(Br)c(Br)c1
inactive: outcome [1] | Potency [2] | Potency [3] | max response [4] -6.36% and -22.4% | outcome [5] | outcome [6] | Potency [7] | Potency [8]

Cc1ccc([N+](=O)[O-])cc1S(=O)(=O)O
inactive: outcome [1] | Potency [9] | Potency [2] | Potency [3] | max response [4] 6.39% and 7.52% | Potency [10] | outcome [5] | outcome [6] | Potency [7] | Potency [8]

CC(C)=CCl
inactive: outcome [1] | Potency [9] | Potency [2] | Potency [3] | max response [4] 8.16% and 2.09% | Potency [10] | outcome [5] | outcome [6] | Potency [7] | Potency [8]

CC(=O)OCCOC(C)=O
inactive: outcome [1] | Potency [9] | Potency [2] | Potency [3] | max response [4] -0.882% and 2.01% | Potency [10] | outcome [5] | outcome [6] | Potency [7] | Potency [8]

COc1ccc(OC)cc1
inactive: outcome [1] | Potency [9] | Potency [2] | Potency [3] | max response [4] 5.27% and 14.7% | Potency [10] | outcome [5] | outcome [6] | Potency [7] | Potency [8]

O=C(O)c1cc2ccccc2cc1O
inactive: outcome [1] | Potency [9] | Potency [2] | Potency [3] | max response [4] -2.62% and 6.1% | Potency [10] | outcome [5] | outcome [6] | Potency [7] | Potency [8]

CCCCCC(=O)O
inactive: outcome [1] | Potency [9] | Potency [2] | Potency [3] | max response [4] 18.5% and 15.2% | Potency [10] | outcome [5] | outcome [6] | Potency [7] | Potency [8]

CCOCCOCCOCCO
inactive: outcome [1] | Potency [9] | Potency [2] | Potency [3] | max response [4] 3.42% and 9.26% | Potency [10] | outcome [5] | outcome [6] | Potency [7] | Potency [8]

O=S(=O)(O)c1ccccc1
inactive: outcome [1] | Potency [9] | Potency [2] | Potency [3] | max response [4] 0.0472% and -6.62% | Potency [10] | outcome [5] | outcome [6] | Potency [7] | Potency [8]

CC1(C)OC[C@@H]2O[C@@]3(C(=O)O)OC(C)(C)O[C@H]3[C@@H]2O1
inactive: outcome [1] | Potency [9] | Potency [2] | Potency [3] | max response [4] -6.82% and 4.68% | Potency [10] | outcome [5] | outcome [6] | Potency [7] | Potency [8]

CC(C)(Oc1ccc(CCNC(=O)c2ccc(Cl)cc2)cc1)C(=O)O
inactive: outcome [1] | Potency [9] | Potency [2] | Potency [3] | max response [4] 3% and 2.4% | Potency [10] | outcome [5] | outcome [6] | Potency [7] | Potency [8]

CC(=O)OCc1ccccc1
inactive: outcome [1] | Potency [9] | Potency [2] | Potency [3] | max response [4] -41.8% and -21% | Potency [10] | outcome [5] | outcome [6] | Potency [7] | Potency [8]

NC(=S)NNC(N)=S
inactive: outcome [1] | Potency [9] | Potency [2] | Potency [3] | max response [4] 7.65% and -11.1% | Potency [10] | outcome [5] | outcome [6] | Potency [7] | Potency [8]

CC(=O)c1ccc(O)cc1
inactive: outcome [1] | Potency [9] | Potency [2] | Potency [3] | max response [4] 0.924% and -3% | Potency [10] | outcome [5] | outcome [6] | Potency [7] | Potency [8]

OCc1cccc(Oc2ccccc2)c1
inactive: outcome [1] | Potency [9] | Potency [2] | Potency [3] | max response [4] -0.677% and -9.74% | Potency [10] | outcome [5] | outcome [6] | Potency [7] | Potency [8]

O=C1C(c2[nH]c3ccccc3c2O)=Nc2ccccc21
inactive: outcome [1] | Potency [9] | Potency [2] | Potency [3] | max response [4] 4.84% | Potency [10] | outcome [5] | outcome [6] | Potency [7] | Potency [8]

C=C(C)C(=O)OCC(C)C
inactive: outcome [1] | Potency [9] | Potency [2] | Potency [3] | max response [4] 0.908% and 6.86% | Potency [10] | outcome [5] | outcome [6] | Potency [7] | Potency [8]

NCCN1CCNCC1
inactive: outcome [1] | Potency [9] | Potency [2] | Potency [3] | max response [4] 1.25% and -21.7% | Potency [10] | outcome [5] | outcome [6] | Potency [7] | Potency [8]

From PubChem BioAssay (Tox21)
